From PubChem BioAssay (NCI) come the findings set out here.

Experiment in all cases: NCI-60 one-dose screen, 48 h (100 = growth as untreated, 0 = no growth, -100 = all killed)
In assay [1] the test system is T-47D breast.
For assay [2], the system named is BT-549 breast.
Assay [3] deals with MDA-MB-435 melanoma.
Assay [4] concerns SW-620 colon.
Assay [5] concerns MCF7 breast.
For assay [6], the system named is HCT-116 colon.
In assay [7] the test system is HCC-2998 colon.
For assay [8], the system named is KM12 colon.

Values joined by “and” are separate entries in the source; they are usually repeats but may differ in a detail not shown here. Equal values may be shown once. This is part of a sample that, as a whole, favours compounds with a hit. Of some 83,000 tested, about 20% had one in any assay.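 Testing used 96-well plates and a 48-hour single-concentration exposure. Example: -40 means 40% of the starting cells died.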 Active and inactive are the calls of the source. Rule for the calls: active = growth percent below 10; inactive = the rest.

In the case of `Clc1ccc2c(c1)N(c1ncnc3ccc(-c4cnc5[nH]ccc5c4)cc13)CC2`, the growth was -15% (active) in assay [1] (10 µM unless noted); 20.1% (inactive) in assay [2] (10 µM unless noted); -42.1% (active) in assay [3] (10 µM unless noted); 24.5% (inactive) in assay [4] (10 µM unless noted); 6.81% (active) in assay [5] (10 µM unless noted); 16.6% (inactive) in assay [6] (10 µM unless noted). Further, the growth in assay [7] (10 µM unless noted) was 43.7% (inactive); in assay [8] (10 µM unless noted) it was 19.9% (inactive).
Regarding `CC[C@]12CN3CCc4c([nH]c5ccccc45)[C@@](C(=O)OC)(c4cc5c(cc4OC)N(C)[C@H]4[C@@](O)(C(=O)OC)[C@H](OC(C)=O)[C@]6(CC)C=CCN7CC[C@]54[C@@H]76)CC(C3)[C@H]1O2` (stereo partly drawn), the growth in assay [1] (10 µM unless noted) was 54.8% (inactive); in assay [2] (10 µM unless noted), -26% (active); in assay [3] (10 µM unless noted), -43.8% (active); in assay [4] (10 µM unless noted) it was 17.1% (inactive); in assay [5] (10 µM), 15.7% (inactive); in assay [5] (100 µM), 35.1% (inactive) and -19% (active). Besides, the growth was 0.479% (active) in assay [6] (10 µM unless noted), -14.6% (active) in assay [7] (10 µM unless noted) and -17.6% (active) in assay [8] (10 µM unless noted).
For the compound `CCC(=O)Oc1cc(Cl)c(Cl)cc1Cl`, the growth is 101% (inactive) in assay [1] (10 µM unless noted); 102% (inactive) in assay [2] (10 µM unless noted); 107% (inactive) in assay [3] (10 µM unless noted); 107% (inactive) in assay [4] (10 µM unless noted); 93% (inactive) in assay [5] (10 µM unless noted); 94.3% (inactive) in assay [6] (10 µM unless noted). Besides, the figures for the growth in assay [7] (10 µM unless noted) and in assay [8] (10 µM unless noted) were 94.8% (inactive) and 107% (inactive), respectively.
With `CCCCCCCCCCCCCCCCCCOc1cccc(CC(=O)OCC[N+](CC)(CC)CC)c1`, the growth in assay [1] (10 µM unless noted) is 52.7% (inactive); in assay [2] (10 µM unless noted) it was 86.9% (inactive); in assay [3] (10 µM unless noted) it was 82.1% (inactive); in assay [4] (10 µM unless noted), 78.6% (inactive); in assay [5] (10 µM unless noted), 32.7% (inactive); in assay [6] (10 µM unless noted) it was 51.7% (inactive). Moreover, the growth in assay [7] (10 µM unless noted) is 56.1% (inactive); in assay [8] (10 µM unless noted), 83.3% (inactive).
As to `Nc1[nH]nc(Nc2ccccc2)c1-c1nc2ccccc2s1`, the growth in assay [1] (10 µM unless noted) is 2.9% (active); in assay [2] (10 µM unless noted) it was 38.1% (inactive); in assay [3] (10 µM unless noted) it was 22.8% (inactive); in assay [4] (10 µM unless noted), 15.5% (inactive); in assay [5] (10 µM unless noted), 12.4% (inactive); in assay [6] (10 µM unless noted), 3.73% (active). For the same compound, the growth in assay [7] (10 µM unless noted) is 18.3% (inactive); in assay [8] (10 µM unless noted), 15.6% (inactive).
As for `C=C(c1ccc(C(=O)O)cc1)c1cc2c(cc1C)C(C)(C)CCC2(C)C`, the growth is 93.8% (inactive) and 75.7% (inactive) in assay [1] (10 µM unless noted); 55.4% (inactive) in assay [2] (10 µM unless noted); 95.9% (inactive) and 84% (inactive) in assay [3] (10 µM unless noted); 113% (inactive) and 97.6% (inactive) in assay [4] (10 µM unless noted); 75.9% (inactive) and 63.6% (inactive) in assay [5] (10 µM unless noted); 71.3% (inactive) and 50% (inactive) in assay [6] (10 µM unless noted). In addition, the growth was 78.6% (inactive) and 76.1% (inactive) in assay [7] (10 µM unless noted); 59.2% (inactive) and 36.3% (inactive) in assay [8] (10 µM unless noted).
As for `O=[N+]([O-])c1ccc(S(=O)Cc2ccccc2)c([N+](=O)[O-])c1` (stereo not drawn), the growth in assay [1] (10 µM unless noted) is 29.7% (inactive) and -21.4% (active); in assay [2] (10 µM unless noted) it was 66.3% (inactive) and 67.5% (inactive); in assay [3] (10 µM unless noted), 76.2% (inactive) and 78% (inactive); in assay [4] (10 µM unless noted), -71.3% (active) and -38.1% (active); in assay [5] (10 µM unless noted), 41.1% (inactive) and 5.89% (active); in assay [6] (10 µM unless noted), -88.5% (active) and -82.3% (active). Also, the growth in assay [7] (10 µM unless noted) is 97.2% (inactive) and 97.5% (inactive); in assay [8] (10 µM unless noted), 77.1% (inactive) and 101% (inactive).
With `COc1ccc(C(=O)N/N=C/c2ccc(O)cc2O)cc1Nc1ccnc(C(F)(F)F)c1`, the growth in assay [1] (10 µM unless noted) was 21.6% (inactive); in assay [2] (10 µM unless noted) it was 55.6% (inactive); in assay [3] (10 µM unless noted), 32.7% (inactive); in assay [4] (10 µM unless noted), 35.8% (inactive); in assay [5] (10 µM unless noted), 21.9% (inactive); in assay [6] (10 µM unless noted) it was 15.6% (inactive). Further, the growth is 40.9% (inactive) in assay [7] (10 µM unless noted) and 69.4% (inactive) in assay [8] (10 µM unless noted).
As to `COc1ccc(C(=O)/C=C/c2ccc(OCc3ccc(Cl)cc3)cc2)cc1OC`, the growth was 73.8% (inactive) in assay [1] (10 µM); 41.5% (inactive) in assay [1] (100 µM); 115% (inactive) in assay [2] (10 µM); 22% (inactive) in assay [2] (100 µM); 90.7% (inactive) in assay [3] (10 µM); 43.7% (inactive) in assay [3] (100 µM). Further, the growth in assay [4] (10 µM) is 103% (inactive); in assay [4] (100 µM) it was 9.15% (active); in assay [5] (10 µM), 84.2% (inactive); in assay [5] (100 µM), 9.31% (active); in assay [6] (10 µM) it was 90.2% (inactive); in assay [6] (100 µM) it was -25.8% (active). In addition, the growth is 101% (inactive) in assay [7] (10 µM), 44% (inactive) in assay [7] (100 µM), 90.7% (inactive) in assay [8] (10 µM) and 21.4% (inactive) in assay [8] (100 µM).
Regarding `O=C(NCc1cccnc1)/C(=C\c1ccc(Br)cc1)S(=O)(=O)c1ccccc1`, the growth is -64.6% (active) in assay [1] (10 µM unless noted); -21.2% (active) in assay [2] (10 µM unless noted); -14.9% (active) in assay [3] (10 µM unless noted); -74% (active) in assay [4] (10 µM unless noted); -44.4% (active) in assay [5] (10 µM unless noted); -76% (active) in assay [6] (10 µM unless noted). Further, the growth was -76.5% (active) in assay [7] (10 µM unless noted) and -48.1% (active) in assay [8] (10 µM unless noted).
For the compound `c1ccc(-c2cc(-c3cc(-c4ccccc4)on3)no2)cc1`, the growth was 85.2% (inactive) in assay [1] (10 µM unless noted); 99.4% (inactive) in assay [2] (10 µM unless noted); 102% (inactive) in assay [3] (10 µM unless noted); 51.5% (inactive) in assay [4] (10 µM unless noted); 49.1% (inactive) in assay [5] (10 µM unless noted); 41.8% (inactive) in assay [6] (10 µM unless noted). The growth was 94.2% (inactive) in assay [7] (10 µM unless noted) and 92.8% (inactive) in assay [8] (10 µM unless noted).
As for `O=C1C=CC(=O)N1c1ccc2ccccc2c1`, the growth is 88.7% (inactive) and 88.6% (inactive) in assay [1] (10 µM unless noted); 114% (inactive) and 103% (inactive) in assay [2] (10 µM unless noted); 120% (inactive) and 95.4% (inactive) in assay [3] (10 µM unless noted); 19.4% (inactive) and -15.2% (active) in assay [4] (10 µM unless noted); 95.4% (inactive) and 106% (inactive) in assay [5] (10 µM unless noted); 44.9% (inactive) and 54.9% (inactive) in assay [6] (10 µM unless noted). For the same compound, the growth is 100% (inactive) and 106% (inactive) in assay [7] (10 µM unless noted); 103% (inactive) and 104% (inactive) in assay [8] (10 µM unless noted).
In the case of `COc1ccc(C/C(C)=C(/c2ccc(OCCN3CCCCCC3)cc2)c2ccc(OC(=O)c3ccccc3)cc2)cc1`, the growth in assay [1] (10 µM unless noted) is 71.9% (inactive); in assay [2] (10 µM unless noted), 106% (inactive); in assay [3] (10 µM unless noted) it was 104% (inactive); in assay [4] (10 µM unless noted), 98.4% (inactive); in assay [5] (10 µM unless noted), 60.5% (inactive); in assay [6] (10 µM unless noted), 93.3% (inactive). Besides, the values for the growth in assay [7] (10 µM unless noted) and in assay [8] (10 µM unless noted) were 105% (inactive) and 120% (inactive), respectively.
